From PubChem
PAFAH1B3 inh: blocks human PAF acetylhydrolase 1B catalytic subunit 3; Q15102; recombinant PAFAH1B3, FP-rhodamine probe, fluorescence polarization; inhibition, % at 3.39 µM; 0.28% of 340,000 active;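 active = inhibition above the screen-wide average of all tested compounds plus 3 SD, cut at about 25% in these data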
pPAFAH FP inh: pPAFAH (human) enzyme inhibition; Q13093; 1.5% of 330,000 active; inhibition, % at 3.39 µM; recombinant pPAFAH, FP-rhodamine probe fluorescence polarization;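 active = inhibition above the mean inhibition across the screen plus 3 SD, cut at about 25% in these data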;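 note: inhibitors block binding of the rhodamine activity-based probe so polarization drops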
PAFAH2 inh: inhibitors of human PAFAH2; Q99487; recombinant PAFAH2, FP-rhodamine activity probe, fluorescence polarization; inhibition, % at 3.39 µM; 0.99% of 340,000 active; AID 492956;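 active = inhibition above the mean over all tested compounds plus 3 SD, cut at about 30% in these data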;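 note: inhibitors block probe labeling of enzyme so polarization drops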
Pemphigus Ab inh: inhibitors of pemphigus antibody binding to human desmoglein-3; DSG3-coupled beads, scFv-anti-DSG3-GFP binding, flow cytometry; stronger effect = lower value; 0.48% of 310,000 active; binding (percent of control), % at 10 µM; AID 588358;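 active = binding more than 3 SD below its plate's average and above zero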;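 note: hits lower antibody fragment binding to DSG3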
PAFAH1B2 inh: inhibitors of human PAFAH1B2. P68402. inhibition, % at 3.39 µM. recombinant PAFAH1B2, FP-rhodamine activity probe, fluorescence polarization. 1.2% of 340,000 active. AID 492953;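 active = inhibition above the mean of all tested compounds plus 3 SD, cut at about 24% in these data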
Target sequence (P68402 whole entry, looked up): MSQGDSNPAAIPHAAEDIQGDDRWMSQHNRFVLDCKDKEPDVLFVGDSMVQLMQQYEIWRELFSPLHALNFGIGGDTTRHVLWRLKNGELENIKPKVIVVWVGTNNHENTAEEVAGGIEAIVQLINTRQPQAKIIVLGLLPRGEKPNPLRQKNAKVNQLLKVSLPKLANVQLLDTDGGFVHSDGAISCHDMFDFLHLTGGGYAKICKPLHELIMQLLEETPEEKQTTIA
PfM18AAP inh-1: PfM18AAP enzyme inhibition; inhibition, % at 7.35 µM; AID 1822; recombinant PfM18AAP, H-Glu-NHMec fluorogenic cleavage; 1.2% of 290,000 active;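 active = inhibition above the campaign mean inhibition over all tested compounds plus 3 SD, cut at about 28% in these data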
PfM18AAP inh-2: PfM18AAP inhibition, confirmation; 28% of 2,400 active; shares compounds with PfM18AAP inh-1; inhibition, % at 7.35 µM; recombinant PfM18AAP, H-Glu-NHMec fluorogenic cleavage;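 active = mean inhibition over replicate wells above the hit cutoff set for the earlier primary screen, cut at about 29% in these data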
CTSL1 confirm: counter-screen for PFM18AAP inhibitors: confirmation of human cathepsin L inhibitors; shares compounds with PfM18AAP inh-1; purified cathepsin L1, Z-Leu-Arg-MCA fluorescence; inhibition, % at 5.96 µM; 2,400 tested, under 10 active; AID 2178;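 active = average inhibition across replicates above the hit cutoff set in the earlier primary screen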
Target sequence (P07711 whole entry, looked up): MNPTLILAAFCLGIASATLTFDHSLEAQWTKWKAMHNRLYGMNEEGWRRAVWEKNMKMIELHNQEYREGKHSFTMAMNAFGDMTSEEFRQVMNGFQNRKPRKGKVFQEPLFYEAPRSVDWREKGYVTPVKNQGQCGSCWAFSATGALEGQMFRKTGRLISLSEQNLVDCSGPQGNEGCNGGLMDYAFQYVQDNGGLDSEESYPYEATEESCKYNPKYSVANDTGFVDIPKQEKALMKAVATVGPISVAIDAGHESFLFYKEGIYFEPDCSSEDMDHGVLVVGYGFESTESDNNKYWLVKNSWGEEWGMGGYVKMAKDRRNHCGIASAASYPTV
Numbers stand for hits; i = inactive; ? = inconclusive; nt = no result given; ! = a repeat was not active. Compounds with a hit are over-represented: about 3.8% of the library has one in this group of screens.

SMILES | PAFAH1B3 inh | pPAFAH FP inh | PAFAH2 inh | Pemphigus Ab inh | PAFAH1B2 inh | PfM18AAP inh-1 | PfM18AAP inh-2 | CTSL1 confirm
Cc1cc(NC(=O)CSc2nnc3ccc(-c4ccccc4)nn23)no1 | nt | nt | nt | i | nt | nt | nt | nt
CCN1C(=O)C(CC(=O)NCCc2ccccc2)N(NC(=O)c2ccc(Br)cc2)C1=S (centres undefined) | nt | nt | nt | i | nt | nt | nt | nt
CCOc1ccc(S(=O)(=O)Nc2ccc(O)c(Sc3ncn[nH]3)c2)cc1 | i | i | i | i | i | 54 | i | i
COc1ccc(C(=O)OCC(=O)Nc2nnc(-c3ccccc3)o2)cc1 | i | i | i | i | i | 42 | i | i
COc1cnn(-c2ccccc2)c(=O)c1SCc1ccc(Cl)cc1Cl | i | i | i | i | i | 36.1 | i | i
COC(=O)c1ccccc1CSc1nsc(/C=C/N(C)C)c1C#N | i | 28.2 | i | i | i | 48.0 | i | i
CCOc1ccc(C(=O)n2cnnc2N)cc1 | i | i | i | i | i | 48 | 56 | i
CC(=O)N1CCN(c2nnnn2-c2ccccc2)CC1 | i | i | i | i | i | i | nt | nt
O=C(COC(=O)CSc1ccc(F)cc1)NNC(=O)c1ccc([N+](=O)[O-])cc1 | i | i | i | i | i | nt | nt | nt
OCCCc1ccc(O)c(O)c1 | i | i | i | i | i | 44.5 | i | i
CC(=O)NS(=O)(=O)c1ccc2sc(C)nc2c1 | i | i | i | i | i | i | i | i
CCOC(=O)c1c(NC(C)=O)sc2c1CCN(Cc1ccccc1)C2 | i | i | i | i | i | i | nt | nt
COc1ccc(-n2nnc3c(SC(C(C)=O)C(=O)N(C)C)ncnc32)cc1 (centres undefined) | i | i | i | i | i | 46 | i | i
CCOC(=O)C(NC(=O)N(C)C)(Nc1sc(C)c(CC)c1C#N)C(F)(F)F (centres undefined) | i | i | i | i | i | 49 | i | i
COc1cc([C@@H]2CC=C(C(=O)O)[C@H](c3ccccc3)N2S(=O)(=O)c2ccc(C)cc2)cc(OC)c1OC | i | i | i | i | i | nt | nt | nt
CCOC(=O)C1=C(CSc2nc(-c3ccncc3)ccc2C#N)OC(N)=C(C#N)C1c1ccc(OC)cc1 (centres undefined) | i | i | i | i | i | 34.5 | i | i
CC(=O)NC(=S)NNC(=O)COc1ccc([N+](=O)[O-])cc1 | i | i | i | i | i | i | nt | nt
CCOC(=O)c1ccc(NC(=O)c2sc3nc(N4CCOCC4)c4c(c3c2N)CCCC4)cc1 | i | i | i | i | i | 41.6 | i | i
N#Cc1ccccc1OCC(=O)Nc1ccc2c(c1)OCO2 | nt | nt | nt | i | nt | nt | nt | nt
COc1ccccc1CNS(=O)(=O)c1ccc(-c2cnc(C3CC3)o2)cc1 | i | i | i | i | i | i | nt | nt
COc1ccccc1OCC(=O)OCC(=O)NC1CCCCC1 | i | i | i | i | i | nt | nt | nt
COc1ccc(C(CC(=O)O)N2C(=O)CCC2=O)cc1 (centres undefined) | i | i | i | i | i | i | nt | nt
CCOC(=O)c1c(NC(=O)CSc2ncn[nH]2)sc(C(C)=O)c1C | i | i | i | i | i | 33 | i | i
O=C(CNc1ccc(Oc2ccccc2)cc1)N1CCOCC1 | i | i | i | i | i | 42.1 | i | i
O=C(CNC(=O)c1ccccc1F)N/N=C/c1cccnc1 | i | i | i | i | i | i | nt | nt
SMILES | PAFAH1B3 inh | pPAFAH FP inh | PAFAH2 inh | Pemphigus Ab inh | PAFAH1B2 inh | PfM18AAP inh-1 | PfM18AAP inh-2 | CTSL1 confirm
CC(C)(CNC(=O)CO/N=C1/C=C2CCC3C(C(O)C[C@@]4(C)C3CC[C@]4(O)C(=O)CO)[C@@]2(C)CC1)C(O)C(=O)O (some centres undefined) | i | i | i | i | i | i | nt | nt
O=c1c2ccccc2sn1-c1ccccc1 | i | i | i | ? | i | 56 | 52 | i
CN(C)S(=O)(=O)c1ccc(Cl)c(C(=O)NNC(=O)Cn2ccc(C(F)(F)F)n2)c1 | i | nt | i | i | i | nt | nt | nt
COc1ccc(OC)c(/C=N/Nc2nncn2/N=C/c2cc(OC)ccc2OC)c1 | i | i | i | i | i | 51 | i | i
Cc1ccc(CCN2CC(C(=O)NC(C)C)CC2=O)cc1 (centres undefined) | i | i | i | i | i | i | nt | nt
COc1cc2ncnc(N[C@H](C)c3ccccc3)c2cc1OC | i | i | i | i | i | i | nt | nt
Oc1ccc(-c2cn3ccccc3n2)cc1O | i | i | i | i | i | 69.7 | 58.4 | i
CCCc1cc(=O)c2ccc(OC/C(C)=N/O)cc2o1 | i | i | i | i | i | i | nt | nt
O=C(c1ccccc1)N1CCN(Cc2ccccc2)CC1 | i | i | i | i | i | i | nt | nt
CCC(C(=O)Nc1ncn[nH]1)(C(F)(F)F)C(F)(F)F | i | i | i | nt | i | 53 | 69 | i
O=C(Nc1ncn[nH]1)C(F)(F)C(F)F | i | i | i | i | i | 32 | i | i
Cc1[nH]c(C)c(S(=O)(=O)N2c3ccccc3CC2C)c1C(=O)N1CCCCC1 (centres undefined) | i | i | i | nt | i | i | nt | nt
COc1cccc(/C=N/NC(=O)N/N=C/c2cccc(OC)c2O)c1O | i | i | i | i | i | 33.5 | i | i
CC(C)NC(=O)COC(=O)C1CSC2(c3ccc(Br)cc3)CCC(=O)N12 (centres undefined) | i | i | i | i | i | i | nt | nt
O=c1/c(=C/c2cccc3ccccc23)sc2ncnn12 | i | i | i | nt | i | 44 | 35 | i
COc1ccc(Cc2nnc(SC(C)C(=O)Nc3ccc(C(N)=O)cc3)o2)cc1 (centres undefined) | i | i | i | i | i | nt | nt | nt
CC(=O)Oc1ccc2c(=O)c(Oc3ccccc3)c(C)oc2c1OC(C)=O | i | i | i | i | i | 44.3 | i | i
COc1ccc(C(=O)N(C)CCOc2ccc(Cl)cc2)cc1S(=O)(=O)N1CCCC1 | nt | nt | nt | i | nt | nt | nt | nt
CCN(CC)c1ccc(N=C2C(=O)Nc3ccccc32)cc1 | i | 29 | i | i | i | 63 | i | i
Oc1ccc(/C=C/c2cc(O)cc(O)c2)cc1 | i | i | i | i | i | 59.0 | 58.5 | i
CC(C)(C)OC(=O)NCCCC[C@H](NC(=O)c1[nH]cnc1C(=O)Nc1ccccc1)C(=O)OC(C)(C)C | i | i | i | i | i | nt | nt | nt
CCc1nnc(N/N=C/c2ccc(-c3ccc([N+](=O)[O-])cc3)o2)n1N | i | i | i | i | i | 42.8 | i | i
O=C(N/N=C/c1ccc(N2CCOCC2)s1)c1ccccc1Br | i | i | i | i | i | 41 | i | i
O=C1CC(c2ccccc2)CC(O)=C1C=NCCN1CCN(Cc2ccccc2)CC1 (centres undefined) | i | i | i | i | i | i | nt | nt
CCN(CC)S(=O)(=O)c1ccc(C(=O)Nn2cnnc2)cc1 | i | i | i | i | i | 81.0 | 75.0 | i
COCc1cc(C)c(C#N)c(=S)[nH]1 | i | i | i | i | i | 31.8 | 34.8 | i
Cc1cccc(NC(=S)Nn2cnnc2)c1C | i | i | i | i | i | 72 | 69 | i
Cc1ccn2cc(-c3ccc(O)c(O)c3)nc2c1 | i | i | i | i | i | 71.5 | 51.3 | i
O=C(COc1ccc([N+](=O)[O-])cc1)Nn1cnnc1 | nt | i | nt | i | nt | 41 | i | i
